# Results taken from publication PMC11006913.
# Substitutions are numbered along the chain they refer to.
# Tests used:
# Assay in all cases: PBM; 200 nM protein, PBS
# Conditions in all cases: dsDNA, one strand shown
# [1] = target: HOXC10 (Homo sapiens, UniProt Q9NYD6 254-340)
# [2] = target: T1, PAX4 (Homo sapiens, UniProt O43316 9-242, R200K)
# T1 sequence: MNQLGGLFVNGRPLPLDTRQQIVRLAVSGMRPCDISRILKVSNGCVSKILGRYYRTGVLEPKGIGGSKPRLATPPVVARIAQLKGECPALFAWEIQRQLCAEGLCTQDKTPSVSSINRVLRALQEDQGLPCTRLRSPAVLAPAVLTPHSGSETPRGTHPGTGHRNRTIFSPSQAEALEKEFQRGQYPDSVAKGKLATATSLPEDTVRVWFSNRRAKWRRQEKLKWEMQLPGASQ
# [3] = target: PRRX1 (Homo sapiens, UniProt P54821 80-166, F113S)
# [4] = target: T2, PAX4 (Homo sapiens, UniProt O43316 9-242)
# T2 sequence: T1 sequence with K192R
# [5] = target: HOXB6 (Homo sapiens, UniProt P17509 132-218, K202E)
# [6] = target: HOXD13 (Homo sapiens, UniProt P35453 263-343, T313R)
# [7] = target: T3, PAX4 (Homo sapiens, UniProt O43316 9-242, R200Q)
# T3 sequence: T1 sequence with K192Q
# [8] = target: HOXD13 (Homo sapiens, UniProt P35453 263-343)
# [9] = target: T4, PAX4 (Homo sapiens, UniProt O43316 9-242, F177V)
# T4 sequence: T1 sequence with F169V, K192R
# [10] = target: HOXC10 (Homo sapiens, UniProt Q9NYD6 254-340, K271E)
# [11] = target: T5, PAX4 (Homo sapiens, UniProt O43316 9-242, F177Y)
# T5 sequence: T1 sequence with F169Y, K192R
# [12] = target: HOXD13 (Homo sapiens, UniProt P35453 263-343, T313A)
# [13] = target: T6, PAX4 (Homo sapiens, UniProt O43316 9-242, R227W)
# T6 sequence: T1 sequence with K192R, R219W
# [14] = target: PRRX1 (Homo sapiens, UniProt P54821 80-166)
# [15] = target: HOXB6 (Homo sapiens, UniProt P17509 132-218)
# [16] = target: ALX3 (Homo sapiens, UniProt O95076 139-225, N203Q)
# [17] = target: ALX3 (Homo sapiens, UniProt O95076 139-225)
# [18] = target: ALX3 (Homo sapiens, UniProt O95076 139-225, L168Q)
# [19] = target: ALX3 (Homo sapiens, UniProt O95076 139-225, L168V)
# [20] = target: ALX3 (Homo sapiens, UniProt O95076 139-225, N203S)
# [21] = target: T7, NKX2-6 (Homo sapiens, UniProt A6NCS4 118-204, R150C)
# T7 sequence: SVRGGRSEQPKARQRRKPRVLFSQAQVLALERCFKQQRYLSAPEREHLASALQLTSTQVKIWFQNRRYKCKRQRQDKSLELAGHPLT
# [22] = target: ALX4 (Homo sapiens, UniProt Q9H161 200-286)
# [23] = target: ALX4 (Homo sapiens, UniProt Q9H161 200-286, Q225E)
# [24] = target: HOXA2 (Homo sapiens, UniProt O43364 129-215, R185T)
# [25] = target: HOXA2 (Homo sapiens, UniProt O43364 129-215, R185K)
# [26] = target: VAX1 (Homo sapiens, UniProt Q5SQQ9 86-172)
# [27] = target: VAX1 (Homo sapiens, UniProt Q5SQQ9 86-172, T142I)
# [28] = target: HOXA2 (Homo sapiens, UniProt O43364 129-215, Y150S)
# [29] = target: HOXA2 (Homo sapiens, UniProt O43364 129-215)
# [30] = target: VAX1 (Homo sapiens, UniProt Q5SQQ9 86-172, K157R)
# Chain of VAX1 (Homo sapiens, UniProt Q5SQQ9 86-172, K157R) (Q5SQQ9 86-172 K157R): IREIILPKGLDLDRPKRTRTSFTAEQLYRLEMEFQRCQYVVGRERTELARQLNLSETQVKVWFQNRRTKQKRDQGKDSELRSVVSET
# Chain of HOXC10 (Homo sapiens, UniProt Q9NYD6 254-340) (Q9NYD6 254-340): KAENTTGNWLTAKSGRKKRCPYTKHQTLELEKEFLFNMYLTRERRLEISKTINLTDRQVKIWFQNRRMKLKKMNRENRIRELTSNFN
# Chain of HOXD13 (Homo sapiens, UniProt P35453 263-343, T313R) (P35453 263-343 T313R): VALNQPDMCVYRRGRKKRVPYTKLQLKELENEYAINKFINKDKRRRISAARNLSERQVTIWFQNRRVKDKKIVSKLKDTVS
# Chain of HOXD13 (Homo sapiens, UniProt P35453 263-343, T313A) (P35453 263-343 T313A): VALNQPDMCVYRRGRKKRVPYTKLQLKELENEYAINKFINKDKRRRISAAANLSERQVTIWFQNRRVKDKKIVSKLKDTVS
# Chain of HOXC10 (Homo sapiens, UniProt Q9NYD6 254-340, K271E) (Q9NYD6 254-340 K271E): as the sequence (Q9NYD6 254-340) above, with K18E counted along it
# Chain of HOXD13 (Homo sapiens, UniProt P35453 263-343) (P35453 263-343): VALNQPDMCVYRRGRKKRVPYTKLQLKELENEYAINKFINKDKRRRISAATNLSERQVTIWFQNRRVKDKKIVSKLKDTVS
# Chain of HOXB6 (Homo sapiens, UniProt P17509 132-218) (P17509 132-218): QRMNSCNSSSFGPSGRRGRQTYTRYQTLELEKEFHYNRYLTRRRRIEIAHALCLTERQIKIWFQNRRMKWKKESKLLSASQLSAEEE
# Chain of HOXB6 (Homo sapiens, UniProt P17509 132-218, K202E) (P17509 132-218 K202E): as the sequence (P17509 132-218) above, with K71E counted along it
# Chain of PRRX1 (Homo sapiens, UniProt P54821 80-166) (P54821 80-166): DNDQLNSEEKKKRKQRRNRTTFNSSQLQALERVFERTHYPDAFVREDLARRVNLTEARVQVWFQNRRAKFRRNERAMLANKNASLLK
# Chain of PRRX1 (Homo sapiens, UniProt P54821 80-166, F113S) (P54821 80-166 F113S): as the sequence (P54821 80-166) above, with F34S counted along it
# Chain of VAX1 (Homo sapiens, UniProt Q5SQQ9 86-172, T142I) (Q5SQQ9 86-172 T142I): as the sequence (Q5SQQ9 86-172 K157R) above, with T57I, R72K counted along it
# Chain of HOXA2 (Homo sapiens, UniProt O43364 129-215) (O43364 129-215): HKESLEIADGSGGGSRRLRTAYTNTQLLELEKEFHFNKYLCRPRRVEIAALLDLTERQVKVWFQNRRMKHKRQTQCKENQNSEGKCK
# Chain of VAX1 (Homo sapiens, UniProt Q5SQQ9 86-172) (Q5SQQ9 86-172): as the sequence (Q5SQQ9 86-172 K157R) above, with R72K counted along it
# Chain of ALX3 (Homo sapiens, UniProt O95076 139-225) (O95076 139-225): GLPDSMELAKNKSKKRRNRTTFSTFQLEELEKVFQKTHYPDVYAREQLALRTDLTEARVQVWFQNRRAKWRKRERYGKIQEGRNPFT
# Chain of HOXA2 (Homo sapiens, UniProt O43364 129-215, R185K) (O43364 129-215 R185K): as the sequence (O43364 129-215) above, with R57K counted along it
# Chain of ALX3 (Homo sapiens, UniProt O95076 139-225, N203Q) (O95076 139-225 N203Q): as the sequence (O95076 139-225) above, with N65Q counted along it
# Chain of HOXA2 (Homo sapiens, UniProt O43364 129-215, R185T) (O43364 129-215 R185T): as the sequence (O43364 129-215) above, with R57T counted along it
# Chain of ALX3 (Homo sapiens, UniProt O95076 139-225, L168Q) (O95076 139-225 L168Q): as the sequence (O95076 139-225) above, with L30Q counted along it
# Chain of HOXA2 (Homo sapiens, UniProt O43364 129-215, Y150S) (O43364 129-215 Y150S): as the sequence (O43364 129-215) above, with Y22S counted along it
# Chain of ALX4 (Homo sapiens, UniProt Q9H161 200-286) (Q9H161 200-286): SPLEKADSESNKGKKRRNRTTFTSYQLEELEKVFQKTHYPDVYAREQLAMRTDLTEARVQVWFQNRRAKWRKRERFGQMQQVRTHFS
# Chain of ALX4 (Homo sapiens, UniProt Q9H161 200-286, Q225E) (Q9H161 200-286 Q225E): as the sequence (Q9H161 200-286) above, with Q26E counted along it
# Chain of ALX3 (Homo sapiens, UniProt O95076 139-225, L168V) (O95076 139-225 L168V): as the sequence (O95076 139-225) above, with L30V counted along it
# Chain of ALX3 (Homo sapiens, UniProt O95076 139-225, N203S) (O95076 139-225 N203S): as the sequence (O95076 139-225) above, with N65S counted along it
sequence,measurement,setting,value
CGCCCCCG,binding signal,[1],"10 upbm affinity estimate (log intensity, higher = more binding, comparable within an allelic series)"
same,binding signal,[2],"9.05 upbm affinity estimate (log intensity, higher = more binding, comparable within an allelic series)"
same,binding signal,[3],"9.19 upbm affinity estimate (log intensity, higher = more binding, comparable within an allelic series)"
same,binding signal,[4],"9.27 upbm affinity estimate (log intensity, higher = more binding, comparable within an allelic series)"
same,binding signal,[5],"8.93 upbm affinity estimate (log intensity, higher = more binding, comparable within an allelic series)"
same,binding signal,[6],"9.18 upbm affinity estimate (log intensity, higher = more binding, comparable within an allelic series)"
same,binding signal,[7],"9.26 upbm affinity estimate (log intensity, higher = more binding, comparable within an allelic series)"
same,binding signal,[8],"9.19 upbm affinity estimate (log intensity, higher = more binding, comparable within an allelic series)"
same,binding signal,[9],"9.01 upbm affinity estimate (log intensity, higher = more binding, comparable within an allelic series)"
same,binding signal,[10],"9.94 upbm affinity estimate (log intensity, higher = more binding, comparable within an allelic series)"
same,binding signal,[11],"8.92 upbm affinity estimate (log intensity, higher = more binding, comparable within an allelic series)"
same,binding signal,[12],"9.4 upbm affinity estimate (log intensity, higher = more binding, comparable within an allelic series)"
same,binding signal,[13],"9.12 upbm affinity estimate (log intensity, higher = more binding, comparable within an allelic series)"
same,binding signal,[14],"9.18 upbm affinity estimate (log intensity, higher = more binding, comparable within an allelic series)"
same,binding signal,[15],"8.91 upbm affinity estimate (log intensity, higher = more binding, comparable within an allelic series)"
GTTTACGA,binding signal,[1],"12.2 upbm affinity estimate (log intensity, higher = more binding, comparable within an allelic series)"
same,binding signal,[6],"10.8 upbm affinity estimate (log intensity, higher = more binding, comparable within an allelic series)"
same,binding signal,[8],"12.1 upbm affinity estimate (log intensity, higher = more binding, comparable within an allelic series)"
same,binding signal,[10],"11.6 upbm affinity estimate (log intensity, higher = more binding, comparable within an allelic series)"
same,binding signal,[12],"11.9 upbm affinity estimate (log intensity, higher = more binding, comparable within an allelic series)"
CCTGGGAC,binding signal,[1],"9.91 upbm affinity estimate (log intensity, higher = more binding, comparable within an allelic series)"
same,binding signal,[16],"7.73 upbm affinity estimate (log intensity, higher = more binding, comparable within an allelic series)"
same,binding signal,[10],"9.99 upbm affinity estimate (log intensity, higher = more binding, comparable within an allelic series)"
same,binding signal,[17],"7.73 upbm affinity estimate (log intensity, higher = more binding, comparable within an allelic series)"
same,binding signal,[18],"7.73 upbm affinity estimate (log intensity, higher = more binding, comparable within an allelic series)"
same,binding signal,[19],"7.7 upbm affinity estimate (log intensity, higher = more binding, comparable within an allelic series)"
same,binding signal,[20],"7.68 upbm affinity estimate (log intensity, higher = more binding, comparable within an allelic series)"
GAGGCCTC,binding signal,[1],"10.1 upbm affinity estimate (log intensity, higher = more binding, comparable within an allelic series)"
same,binding signal,[21],"9.72 upbm affinity estimate (log intensity, higher = more binding, comparable within an allelic series)"
same,binding signal,[10],"10.1 upbm affinity estimate (log intensity, higher = more binding, comparable within an allelic series)"
AGGGCGGA,binding signal,[1],"9.89 upbm affinity estimate (log intensity, higher = more binding, comparable within an allelic series)"
same,binding signal,[6],"9.35 upbm affinity estimate (log intensity, higher = more binding, comparable within an allelic series)"
same,binding signal,[8],"9.36 upbm affinity estimate (log intensity, higher = more binding, comparable within an allelic series)"
same,binding signal,[10],"9.9 upbm affinity estimate (log intensity, higher = more binding, comparable within an allelic series)"
same,binding signal,[12],"9.37 upbm affinity estimate (log intensity, higher = more binding, comparable within an allelic series)"
CTGGTGGC,binding signal,[1],"9.99 upbm affinity estimate (log intensity, higher = more binding, comparable within an allelic series)"
same,binding signal,[22],"7.93 upbm affinity estimate (log intensity, higher = more binding, comparable within an allelic series)"
same,binding signal,[23],"8.14 upbm affinity estimate (log intensity, higher = more binding, comparable within an allelic series)"
same,binding signal,[10],"10.1 upbm affinity estimate (log intensity, higher = more binding, comparable within an allelic series)"
GGCACGCC,binding signal,[1],"10 upbm affinity estimate (log intensity, higher = more binding, comparable within an allelic series)"
same,binding signal,[24],"6.97 upbm affinity estimate (log intensity, higher = more binding, comparable within an allelic series)"
same,binding signal,[25],"10.1 upbm affinity estimate (log intensity, higher = more binding, comparable within an allelic series)"
same,binding signal,[10],"10 upbm affinity estimate (log intensity, higher = more binding, comparable within an allelic series)"
same,binding signal,[26],"6.93 upbm affinity estimate (log intensity, higher = more binding, comparable within an allelic series)"
same,binding signal,[27],"7.04 upbm affinity estimate (log intensity, higher = more binding, comparable within an allelic series)"
same,binding signal,[28],"10.3 upbm affinity estimate (log intensity, higher = more binding, comparable within an allelic series)"
same,binding signal,[29],"7.03 upbm affinity estimate (log intensity, higher = more binding, comparable within an allelic series)"
same,binding signal,[30],"6.97 upbm affinity estimate (log intensity, higher = more binding, comparable within an allelic series)"
